Tests used:
CHO = assay: % viability of CHO cells (MTT); higher = less toxic; details: 48 h
Outline: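 CHO cells were plated at 10^6 cells/well in 200 µL and allowed to attach overnight. Fresh medium with compound at 2 or 20 µM then replaced the old medium for 48 h. Percent viability, relative to untreated cells, came from a colorimetric tetrazolium (MTT) readout.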

HepG2-A16-CD81 = assay: % inhibition of HepG2 viability (CellTiter-Glo); higher = more toxic; details: 5 µM
[1] = system: Plasmodium falciparum NF54 stage IV/V gametocytes; assay: % inhibition of gametocyte viability (PrestoBlue); higher = more inhibition; details: 48 h
Outline: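 In a single run, percent inhibition of gametocyte viability was calculated relative to vehicle and kill controls. The wells held 100 µL of Stage IV/V NF54 gametocytes at 2% gametocytaemia and 5% haematocrit, with compound at 1 or 5 µM. Plates stood at 37 °C in hypoxic conditions for 48 h. After that, 10 µL PrestoBlue was added for 2 h, and 70 µL of supernatant was transferred for fluorescence reading at 612 nm.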

[2] = system: Plasmodium falciparum NF54 asexual blood stage; assay: % inhibition of asexual blood stage proliferation (pLDH); higher = more inhibition; details: 72 h
Outline: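 Percent inhibition of asexual proliferation, normalised to controls, was determined in a screen repeated on two separate occasions. Plasmodium falciparum NF54 ring-stage cultures (1% haematocrit, 2% parasitaemia) received compound at 2 or 20 µM and were incubated for 72 h at 37 °C under 4% CO2, 3% O2 and 93% N2. A colorimetric parasite lactate dehydrogenase readout at 620 nm gave survival.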

[3] = system: Plasmodium falciparum NF54 stage IV/V gametocytes; assay: % inhibition of gametocyte viability (ATP bioluminescence); higher = more inhibition; details: 24 h
Outline: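 Enriched stage IV/V NF54 gametocytes were exposed to compound at 1 or 5 µM for 24 h at 37 °C in 96-well plates. Percent inhibition of gametocyte viability was derived from a bioluminescent ATP readout, normalised to controls within a single run.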

[4] = system: Plasmodium falciparum NF54 stage IV/V gametocytes; assay: % inhibition of gametocyte viability (luciferase reporter); higher = more inhibition; details: 48 h
Outline: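 Compound at 1 or 5 µM was added to stage IV/V NF54-Pfs16-GFP-Luc gametocytes (2% gametocytaemia, 2% haematocrit) and incubated stationary and hypoxic at 37 °C for 48 h. A GloMax-Multi+ reader measured luminescence over 10 s integration on 30 µL lysate plus 30 µL Promega luciferin substrate. Percent inhibition values were normalised to controls within a single run.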

[5] = system: Plasmodium berghei ANKA liver stage in HepG2-A16-CD81; assay: % inhibition of liver stage parasite viability (luciferase); higher = more inhibition; details: 5 µM; 48 h
Protocol: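 Single-concentration screen of the MMV Pandemic Response Box. P. falciparum NF54 asexual blood stages: pLDH assay, 72 h at 37 °C, 2 and 20 µM, n=2. Stage IV/V gametocytes (NF54): luciferase reporter (NF54-Pfs16-GFP-Luc, 48 h), ATP bioluminescence (24 h) and PrestoBlue (48 h) at 1 and 5 µM, n=1. P. berghei liver stage (luciferase in HepG2-A16-CD81, 48 h post infection) at 5 µM, n=4. All normalised to DMSO and kill controls as % inhibition.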
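Throughout, for % inhibition of HepG2 viability (CellTiter-Glo): HepG2-A16-CD81 hepatoma cells plated as in the liver-stage assay but without sporozoites, with DMSO wells as negative and 25 µM puromycin as positive control.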

| SMILES | % viability of CHO cells (CHO; 2 µM) [%] | % viability of CHO cells (CHO; 20 µM) [%] | % inhibition of HepG2 viability (HepG2-A16-CD81) [%] | % inhibition of gametocyte viability ([1]; 1 µM) [%] | % inhibition of gametocyte viability ([1]; 5 µM) [%] | % inhibition of asexual blood stage proliferation ([2]; 2 µM) [%] | % inhibition of asexual blood stage proliferation ([2]; 20 µM) [%] | % inhibition of gametocyte viability ([3]; 1 µM) [%] | % inhibition of gametocyte viability ([3]; 5 µM) [%] | % inhibition of gametocyte viability ([4]; 1 µM) [%] | % inhibition of gametocyte viability ([4]; 5 µM) [%] | % inhibition of liver stage parasite viability [5] [%] |
| --- | --- | --- | --- | --- | --- | --- | --- | --- | --- | --- | --- | --- |
| Nc1nc(-c2ccccc2)nc2[nH]nc(Nc3ccc(C(F)(F)F)cc3)c12 | 80.5 | 60.9 | -9.27 | 15 | 7.65 | 20 | 80.5 | < 0 | < 0 | < 0 | < 0 | 53.1 |
| O=P(O)(O)C(CCCc1cccc(Oc2ccccc2)c1)S(=O)(=O)O (centres undefined) | 113 | 109 | -5.33 | 12.4 | 30.6 | 34.7 | 69.9 | < 0 | < 0 | < 0 | 3 | 9.62 |
| CNc1nc(=O)[nH]cc1F | 95.1 | 98.5 | -2.31 | < 0 | 8.84 | -10.3 | -14.1 | < 0 | < 0 | < 0 | < 0 | 18.4 |
| O=C(Nc1ccc(Cl)c(C(F)(F)F)c1)C(CCCl)C(=O)Nc1ccc(Cl)c(C(F)(F)F)c1 | 84 | 93.6 | 5.66 | < 0 | < 0 | 19.9 | 27.7 | < 0 | < 0 | < 0 | < 0 | 11.8 |
| COc1ccc(CNC(=O)C2CCN([C@H](C)c3cccc4ccccc34)CC2)cc1 | 128 | 70.1 | 0.399 | < 0 | 11 | 79.1 | 64.2 | 8.45 | 8.31 | 12.8 | < 0 | 19.6 |
| NC(=O)c1c(N)sc2c1CCCCC2 | 87 | 32 | 6.02 | < 0 | 8.3 | 4.8 | -4.48 | < 0 | < 0 | 0.638 | 1.6 | -7.51 |
| COc1cc(NC(=O)CN2C(=O)NC(c3ccccc3)(c3ccccc3)C2=O)cc(OC)c1 | 91.4 | 102 | -3.2 | < 0 | 28.9 | -4.55 | 7.51 | < 0 | < 0 | < 0 | 8.59 | 9.85 |
| CCc1ccc(C2CC(C(F)(F)F)n3ncc(C(=O)NCc4ccc(OC)cc4)c3N2)cc1 (centres undefined) | 83 | 61.2 | 8.05 | < 0 | 34.6 | 37.2 | 67.7 | 2.93 | 4.83 | < 0 | 6.49 | 32.1 |
| Cc1ncc([N+](=O)[O-])n1CC(O)CN1CCOCC1 (centres undefined) | 106 | 55.4 | -2.47 | < 0 | < 0 | 30.7 | 75.1 | < 0 | < 0 | 0.715 | 1.52 | 25.3 |
| O=C(Nc1ccccc1)N(Cc1cc(Br)ccc1O)c1ccc(F)cc1 | 99.5 | 61.3 | -2.44 | 27.2 | 8.98 | 6.3 | 14.7 | < 0 | < 0 | < 0 | < 0 | 17.9 |
| Cc1[nH]c2ccccc2c1CCNCc1ccc(/C=C/C(=O)NO)cc1 | 76.4 | 37.9 | 54.5 | 19.9 | 34.4 | 62.2 | 79.9 | < 0 | < 0 | 31.8 | 3.05 | 72.8 |
| COc1ccc(OCc2ccc(COc3c(Cl)cccc3Cl)cc2)c(Cl)c1 | 99.5 | 100 | -5.86 | < 0 | < 0 | 21.2 | 68.1 | 4.45 | < 0 | < 0 | < 0 | 33.2 |

— the supplement of paper PMC7801607
